The panel holds about 83,000 compounds, 20% with a hit somewhere; the sample as a whole holds those more often.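 The endpoint reported here, percent growth, reads 100 for growth as untreated, 0 for no net growth and -100 for all cells dead.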 Unmarked numbers belong to inactive results. The source made the active and inactive calls. The calls were made as follows: active = growth percent below 10; inactive = the rest.

Some test systems named below: NCI-H23 lung; NCI-H226 lung; NCI-H322M lung; HOP-62 NSCLC; NCI-H460 lung; HOP-92 NSCLC; NCI-H522 lung; A549/ATCC NSCLC; 786-0 renal; COLO 205 colon.
Assay in all cases: NCI-60 one-dose screen, 48 h (100 = growth as untreated, 0 = no growth, -100 = all killed)
Holding throughout (details): 10 µM unless noted

Take `CC(=O)[C@@H]1CC[C@]2(COS(=O)(=O)c3ccc(C)cc3)CC[C@]3(C)[C@H](CC[C@@H]4[C@@]5(C)CCCNC(C)(C)[C@@H]5CC[C@]43C)[C@@H]12`: the growth in the test on NCI-H23 lung was 78.6%; with NCI-H226 lung, 86%; in the test on NCI-H322M lung, 93.7%; in the test on HOP-62 NSCLC, 87.1%; in the test on NCI-H460 lung it was 41.8%; in the test on HOP-92 NSCLC, 57.6%. In addition, the growth is 89.8% with NCI-H522 lung, 70.5% in the test with A549/ATCC NSCLC, 89.5% in the test with 786-0 renal and -62.4% (active) in the test with COLO 205 colon.
Regarding `CN(c1ccccc1)c1ccc2c(c1)OCCC21CC1Nc1cnccc1C(=O)O` (stereo not given), the growth is 95.4% with NCI-H23 lung; 63.9% with NCI-H226 lung; 87.5% with NCI-H322M lung; 63.2% with HOP-62 NSCLC; 45.7% with NCI-H460 lung; 101% with HOP-92 NSCLC. For the same molecule, the growth in the test on NCI-H522 lung was 63.7%; in the test on A549/ATCC NSCLC it was 83.4%; in the test on 786-0 renal it was 72.9%; with COLO 205 colon, 68.6%.
As for `Cc1ccc(Cl)cc1NC(=O)c1cc2ccccc2cc1O`, the growth in the test on NCI-H23 lung is -30.4% (active); in the test on NCI-H226 lung, -35.6% (active); with NCI-H322M lung it was -3.32% (active); in the test on HOP-62 NSCLC, -23.8% (active); in the test on NCI-H460 lung, -22.5% (active); with HOP-92 NSCLC it was -10.5% (active). In addition, the growth is -18% (active) in the test on NCI-H522 lung, 13.9% with A549/ATCC NSCLC, -6.83% (active) in the test with 786-0 renal and 1.54% (active) with COLO 205 colon.
Regarding `Cc1ccc2nc3ccccc3c(NCc3ccccc3)c2c1`, the growth is 35.8% with NCI-H23 lung; 49.8% in the test with NCI-H226 lung; 40.8% in the test on NCI-H322M lung; 43.5% in the test with HOP-62 NSCLC; 17.1% in the test on NCI-H460 lung; -6.69% (active) in the test on HOP-92 NSCLC. The growth was 37% in the test on NCI-H522 lung, 40.2% with A549/ATCC NSCLC, 34.3% with 786-0 renal and 8.06% (active) with COLO 205 colon.
For `CCN(CC)Cc1cccc(C(=O)OC)c1`, the growth was 96.6% in the test on NCI-H23 lung; 90.2% in the test on NCI-H226 lung; 106% with NCI-H322M lung; 85.2% in the test with HOP-62 NSCLC; 103% in the test with NCI-H460 lung; 87.7% with HOP-92 NSCLC. Also, the growth in the test with NCI-H522 lung is 101%; in the test with A549/ATCC NSCLC it was 69%; with 786-0 renal, 90.7%; with COLO 205 colon, 106%.
Turning to `NS(=O)(=O)c1cnccc1Sc1ccncc1S(N)(=O)=O`, the growth in the test with NCI-H23 lung is 96.5%; in the test with NCI-H226 lung, 95.2%; with NCI-H322M lung, 124%; with HOP-62 NSCLC it was 91.7%; in the test on NCI-H460 lung, 108%; with HOP-92 NSCLC, 92.1%. Also, the growth was 115% in the test on NCI-H522 lung, 109% with A549/ATCC NSCLC, 100% with 786-0 renal and 98.8% in the test with COLO 205 colon.
As for `COc1cc(C2CC(=O)Nc3c2c(C)nn3-c2nc3ccccc3[nH]2)c(OC)c2c1OCO2` (stereo not given), the growth in the test with NCI-H23 lung was 86.9%; in the test on NCI-H226 lung, 84.8%; in the test on NCI-H322M lung, 86.9%; in the test with HOP-62 NSCLC, 75.8%; with NCI-H460 lung, 66.7%; in the test with HOP-92 NSCLC, 85%. For the same molecule, the growth with NCI-H522 lung was 71.2%; in the test with A549/ATCC NSCLC, 52.4%; in the test with 786-0 renal it was 78.6%; in the test with COLO 205 colon, 91.9%.
Consider `O=C1C=C[C@]2(C[C@@H](c3cccc(C(F)(F)F)c3)O[C@@H](c3cccc(C(F)(F)F)c3)O2)O1`, for which the growth in the test with NCI-H23 lung was 50.1%; in the test on NCI-H226 lung it was -72.7% (active); in the test on NCI-H322M lung, 74.3%; in the test on HOP-62 NSCLC it was 4.06% (active); with NCI-H460 lung, 1.85% (active); in the test with HOP-92 NSCLC, -5.73% (active). The growth in the test with NCI-H522 lung was -78.8% (active); with A549/ATCC NSCLC it was 27.3%; in the test on 786-0 renal, -88.8% (active); with COLO 205 colon, 12.1%.
In the case of `COc1ccccc1CNCCCN1C(=O)c2ccc3c4c(ccc(c24)C1=O)C(=O)N(CCCNCCCCN)C3=O`, the growth is -38.6% (active) in the test with NCI-H23 lung; -56.5% (active) in the test with NCI-H226 lung; -10.1% (active) with NCI-H322M lung; -31% (active) with HOP-62 NSCLC; -46.2% (active) with NCI-H460 lung; -16% (active) in the test with HOP-92 NSCLC. The growth is -84% (active) in the test with NCI-H522 lung, -65% (active) in the test with A549/ATCC NSCLC, 0.16% (active) in the test with 786-0 renal and -81.5% (active) with COLO 205 colon.
Take `N#Cc1c(-c2ccccn2)[nH]c(=S)[nH]c1=O`: the growth was 106% in the test with NCI-H23 lung; 103% in the test with NCI-H226 lung; 97% in the test on NCI-H322M lung; 99.9% in the test with HOP-62 NSCLC; 108% in the test on NCI-H460 lung; 93.6% in the test with HOP-92 NSCLC. The growth in the test on NCI-H522 lung was 88.9%; in the test on A549/ATCC NSCLC, 98%; with 786-0 renal it was 92.2%; with COLO 205 colon it was 110%.
Consider `N#C/C(=C/C=C/c1cccc(Cl)c1)S(=O)c1ccccc1` (stereo not given), for which the growth with NCI-H23 lung was -43.6% (active); in the test on NCI-H226 lung, -33% (active); in the test on NCI-H322M lung, -44.9% (active); with HOP-62 NSCLC, -17.4% (active); in the test on NCI-H460 lung it was -22.1% (active); in the test with HOP-92 NSCLC it was -60.9% (active). Besides, the growth was -89.2% (active) in the test on NCI-H522 lung, 1.83% (active) in the test with A549/ATCC NSCLC, -88.7% (active) in the test on 786-0 renal and -63.1% (active) in the test with COLO 205 colon.
Take `CCCCCCCCCCCCCCCCCCOc1ccc(CC(=O)OCC[N+]2(C)CCCC2)cc1`: the growth with NCI-H23 lung was 93.2%; with NCI-H226 lung, 92.6%; in the test on NCI-H322M lung it was 102%; with HOP-62 NSCLC, 101%; with NCI-H460 lung it was 99.7%; in the test on HOP-92 NSCLC it was 110%. For the same molecule, the growth in the test with NCI-H522 lung is 96.8%; with A549/ATCC NSCLC, 97.2%; with 786-0 renal, 96.2%; in the test on COLO 205 colon, 107%.
Consider `O=c1c2cc(F)ccc2sc2c(NCCCN3CCCC3)nc3ccccc3c12`, for which the growth in the test on NCI-H23 lung is 64.2%; in the test with NCI-H226 lung it was 79.2%; in the test with NCI-H322M lung, 64.1%; in the test with HOP-62 NSCLC, 63.5%; with NCI-H460 lung it was 12%; with HOP-92 NSCLC, 25.1%. Also, the growth is 25.1% with NCI-H522 lung, 52.8% in the test with A549/ATCC NSCLC, 37.1% in the test on 786-0 renal and 46% in the test with COLO 205 colon.
For `CN(C)c1ccc(/C=C/C(=O)c2cccc(Nc3nc(Nc4ccccc4)nc(Nc4ccccc4)n3)c2)cc1`, the growth in the test on NCI-H23 lung is 82.7%; in the test with NCI-H226 lung it was 94%; with NCI-H322M lung, 93.5%; with HOP-62 NSCLC, 86.5%; in the test on NCI-H460 lung, 98.4%; in the test with HOP-92 NSCLC it was 46.9%. Also, the growth was 87.3% in the test with NCI-H522 lung, 85.6% with A549/ATCC NSCLC, 88.2% in the test with 786-0 renal and 81.5% in the test on COLO 205 colon.
